# Compound activity: PubChem, National Center for Advancing Translational Sciences (NCATS)
# Only some compounds are listed: those with a hit (about 6.2% of all), similar ones and a draw of the others.
# HT1080 IDH1KD tx – HT-1080 IDH1 knockdown cell toxicity (counter line); HT-1080 IDH1 knockdown viability, ATP luminescence, 48 h; Potency, µM (top dose mostly 46.1 µM), without a hit: top-dose activity, negative = toxicity, usual class: cytotoxic; 360,000 tested, 2% active;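 also: 0% = DMSO wells and -100% = cell-free medium wells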
#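 Luminescent ATP read-out (CellTiter-Glo, 10 min at room temperature) after 48 h compound exposure at 37 °C gave viability of IDH1-knockdown HT-1080 cells. Activity was normalised to DMSO and cell-free wells, then fitted as concentration-response curves.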
# KB-3-1 cytotox – KB-3-1 parental cell cytotoxicity | KB-3-1 viability, CellTiter-Glo ATP luminescence, 72 h | Potency, µM (doses to about 46.1 µM), most hits filed as cytotoxic | 400,000 tested, 1.4% active | AID 1347075; also: % is scaled to controls: 0 for no effect and ±100 for the full control effect; nearly all actives have a fitted effect of over 60% in size
#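 Luminescent ATP read-out (CellTiter-Glo) measures survival of drug-naive KB-3-1 cells after 72 h compound exposure at 37 °C. Titration series was screened from lowest to highest concentration, with DMSO vehicle plates as background controls.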
# HT1080NT lethal – kills 2HG-producing HT-1080-NT fibrosarcoma cells | HT-1080-NT fibrosarcoma viability, CellTiter-Glo ATP luminescence, 48 h | Potency, µM (doses to about 46.1 µM), for inactives: top-dose activity, negative = less viability, most hits filed as cytotoxic | 360,000 tested, 1.6% active;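 also: NT is the 2HG producing partner of a matched IDH1 knockdown line; 0% = DMSO-treated cells and -100% = media-only wells without cells; nearly all actives have a fitted effect of over 55% in size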
#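 Viability of the 2HG-overproducing fibrosarcoma line after 48 hours of compound exposure at 37 degrees C was determined by luminescence with CellTiter-Glo, and concentration-effect curves were then fitted and categorized.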
# KB-V1 cytotox – kills drug-selected multidrug resistant KB-V1 cells; KB-V1 MDR cells viability, CellTiter-Glo, 72 h; Potency, µM (top dose mostly 46.1 µM), hits mostly cytotoxic; 400,000 tested, 3.4% active; AID 1347076; also: % is scaled to controls: 0 for no effect and ±100 for the full control effect; nearly all actives have a fitted effect of over 60% in size
#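 Following 72 h at 37 degrees C with compound, KB-V1 cell viability was read by CellTiter-Glo luminescence, medium being phenol-red-free DMEM plus 10% FBS; concentration-response parameters came from normalized, curve-fitted qHTS data.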
# S2 tox – reduces viability in counter-screen for ATXN expression inhibitors; S2 cells (HEK-293 line with an ATXN2-luciferase reporter) viability, CellTiter-Fluor protease fluorescence, 24 h; Potency, µM (highest dose often 56.7 µM), actives largely listed as cytotoxic; 400,000 tested, 0.49% active; also: nearly all actives have a fitted effect of over 40% in size
# ATXN2 expr inh – reduces ATXN2 reporter expression in HEK-293 cells; HEK-293 ATXN2-luciferase reporter, luminescence, 24 h; Potency, µM (highest dose often 57 µM), inactives show at the top dose activity change, negative = inhibition, actives largely listed as inhibitors; 360,000 tested, 0.72% active; AID 1745845; also: % is scaled to controls: 0 for no effect and ±100 for the full control effect; nearly all actives have a fitted effect of over 55% in size
#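 ATXN2-luciferase reporter cells (luciferase flanked by upstream and downstream ATXN2 gene portions) were treated 24 h at 37 °C with compounds at up to 57 uM. SteadyGlo luminescence gave expression; GF-AFC fluorescence gave viability.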
# Starred values were filed as active, the others as inactive; i = inactive; ? = inconclusive; · = not tested or not shown. Calls follow the shape of the dose curve; as a rule, active = well fitted curve in the direction sought with a large enough effect; inconclusive = small, poorly fitted or top-dose-only effect, or another doubt; inactive = no such curve, though single readings can be large; an effect the other way counts as inactive or inconclusive. Potency is read from the fitted curve at half-maximal effect.
SMILES,HT1080 IDH1KD tx,KB-3-1 cytotox,HT1080NT lethal,KB-V1 cytotox,S2 tox,ATXN2 expr inh
CCCCOc1ccc(C(=O)NNC(=S)NC(=O)CC)cc1,?,?,?,?,?,25µM*
COc1ccc(-n2cc(CNCCc3ncc(C)[nH]3)c(-c3ccccc3Cl)n2)cc1,-2%,i,-18%,i,?,-18%
O=C(Nc1ccc(C(F)(F)F)cc1)c1cc(S(=O)(=O)NC2CCCCC2)ccc1F,·,i,·,?,?,?
CS(=O)(=O)c1nc(-c2ccc(Br)cc2)cc(-c2ccccc2)c1C#N,?,?,?,i,·,?
COc1ccc(N(Cc2ccccc2)C(=O)CSc2nnc(Cn3nnc4ccccc43)o2)cc1,-18%,?,-2%,8.2µM*,i,?
Cc1ccc(N(C(=O)CCl)C(C(=O)NC2CCCCC2)c2cccnc2)cc1C (configuration not stated),1.6µM*,3.7µM*,1.6µM*,3.7µM*,2.8µM*,3.2µM*
COc1ccc(/C=N\NC(=O)c2sccc2C)cc1Cn1nc(C)cc1C,-6%,?,0%,6.5µM*,i,54%
CC(=O)Nc1sc(N/N=C/c2ccccc2)nc1-c1ccc(C)cc1,0%,i,8%,i,i,14%
Cc1cc(C(=O)N/N=C/c2cc(Br)ccc2OC(=O)c2ccccc2)n[nH]1,8.2µM*,i,?,i,i,27µM*
CC(=O)c1ccc(OC2(C)CCN(CCOc3ccc(C)cc3)C2)cc1 (configuration not stated),-5%,i,-24%,i,i,-13%
COc1ccc(C2CC(c3ccccc3O)=NN2c2ccccc2)cc1 (configuration not stated),8%,i,2%,i,i,20%
CC(C)(C)OC(=O)C(Cl)(C(=O)OC(C)(C)C)c1ccc2nnnn2n1,18µM*,i,?,i,i,-23%
CCOc1ccc(C(C(=O)NCC2CCCO2)N(CCc2cccc(C)c2)C(=O)c2snc(C(N)=O)c2N)cc1 (configuration not stated),?,?,?,21µM*,i,-2%
Cc1cc(C(C)(C)C)oc1C(=O)N(CC(=O)NC1CCCC1)c1cccc(C(F)(F)F)c1,?,i,?,?,?,?
COc1ccc(CN2CCC[C@]3(N[C@H](c4ccc(C)cc4)[C@@H]4C(=O)N(Cc5ccccc5)C(=O)[C@@H]43)C2=O)cc1,-4%,i,-1%,i,i,6%
O=C(COC(=O)c1ccc2ncsc2c1)NCc1ccccc1Cl,-2%,i,7%,i,i,·
CCN1C(=O)CC(c2ccccc2)N(C2CCCC2)c2nc(Nc3ccc(C(=O)NC4CCN(C)CC4)cc3OC)ncc21 (configuration not stated),23µM*,18µM*,?,?,·,?
Cc1cc([N+](=O)[O-])nn1CCCC(=O)O,6%,i,9%,?,i,10%
CN(C(=O)COc1ccccc1C(=O)NCCOc1ccccc1)c1ccccc1,?,15µM*,21µM*,8.2µM*,?,?
CCc1c(C)[nH]n(-c2nc(-c3ccccc3)cs2)c1=O,0%,i,9%,?,i,-9%
O=C(N[C@@H]1CCC(=O)N(CC[C@H](Sc2ccc(Br)cc2)c2ccccc2)CC1)OCc1ccccc1,-3%,?,-7%,?,?,-32%
Cc1ccc(NC2=Nc3ccccc3N3C2=Nc2c(c(C)nn2-c2ccccc2)C3c2ccc(O)c(O)c2)cc1 (configuration not stated),?,?,23µM*,?,i,?
COc1ccccc1C1CC(c2c(-c3ccccc3)c3cc(Cl)ccc3[nH]c2=O)=NN1S(C)(=O)=O (configuration not stated),?,?,26µM*,?,?,?
Cn1c(=O)[nH]c2cc3ccccc3cc21,2%,1.6µM*,13%,1.3µM*,i,22%
COc1ccc(-c2ccc(C(=O)N3CCc4c(cnc(C)c4CNS(=O)(=O)N(C)C)C3)o2)cc1,·,·,·,·,i,·
SMILES,HT1080 IDH1KD tx,KB-3-1 cytotox,HT1080NT lethal,KB-V1 cytotox,S2 tox,ATXN2 expr inh
Cc1ccc(NC(=O)CN2C(=O)COc3ccc(S(=O)(=O)NC4CCCC4)cc32)cc1N(C)C,·,i,·,i,?,-13%
CCOc1cc(/C=N\NC(=O)c2ccc(NC(=O)CC)cc2)ccc1OC(=O)c1ccccc1,2%,?,-5%,?,?,20µM*
C=C(C)CSc1nc2sc3c(c2c(=O)n1-c1ccccc1)CCC(C)C3 (configuration not stated),·,i,·,i,i,1%
Cc1ccc(NC(=O)c2ccc(-n3cccn3)c([N+](=O)[O-])c2)cc1,-1%,i,-4%,23µM*,i,-8%
Cc1ccc(Cl)cc1NC(=O)CN1C=NS(=O)(=O)c2ccccc21,·,i,·,?,i,-5%
CCCCC(CC)CNC(=O)CC(C)OC(=O)CCC(=O)O (configuration not stated),·,·,·,·,i,25%
CCCCc1c(-c2ccccc2OC)ncn1CCc1ccc(OC)cc1,?,?,16µM*,9.2µM*,·,?
Cc1ccc(-c2csc3nc(SCC(N)=O)n(Cc4ccccc4)c(=O)c23)cc1,?,i,?,21µM*,i,-1%
CCC(=O)NC(Nc1sc2c(c1C(=O)OC)CCC2)C(Cl)(Cl)Cl (configuration not stated),1%,?,1%,23µM*,i,-17%
COc1ccc(C(=O)CC2(O)C(=O)N(CCc3ccccc3)c3ccc(Br)cc32)cc1OC (configuration not stated),·,i,·,i,?,?
CC(=O)c1ccc(Nc2nc(=O)c3cccnc3s2)cc1,7%,i,26%,i,i,25%
Cc1ccc(C(CC(=O)Nc2cc(C)cc(C)c2)N2Cc3ccccc3C2=O)cc1 (configuration not stated),·,i,·,?,i,-37%
CCc1ccccc1NC(=O)c1cc(S(=O)(=O)NCCc2ccc(OC)c(OC)c2)ccc1F,·,i,·,?,?,-25%
COc1cc(-c2cnc3c(NC(C)=O)cc(-c4ccc(N5CCN(C)CC5)cc4)cn23)cc(OC)c1OC,?,?,?,?,·,14µM*
O=C(Nc1ccc(Oc2cccnc2)cc1)C1CCN(Cc2cc(Cl)ccc2O)CC1,?,16µM*,?,?,?,·
Cc1cc(C(=O)COc2cccc3cccnc23)c(C)n1C,-5%,i,-3%,16µM*,i,41%
